± gives the standard deviation of the averaged measurements.
Tests used:
Conditions in all cases: concentration: 10 µM; 24 h
HCC1569 [1] = assay: cell number relative to DMSO (% of DMSO); higher = more cells (less growth inhibition / toxicity)
Outline: (§1)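 In 384-well plates holding 800 HCC1569 or TDF cells per well in RPMI with 10% FBS, compounds were tested at 10 µM for 24 h at 37 °C in triplicate. Fixation used 3.7% formaldehyde. Staining used a rabbit anti-H1.0 antibody with an AlexaFluor 647 secondary, plus DAPI. Each value, H1.0 nuclear intensity or cell number, is a median of replicates shown as percent of the plate control, and HCC1569 values were smoothed for positional effects.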

TDF [2] = assay: as above
Outline: as §1

TDF [3] = assay: H1.0 immunofluorescence intensity relative to DMSO (% of DMSO); higher = stronger H1.0 induction, active = 120 or more
Outline: as §1

HCC1569 [4] = assay: H1.0 immunofluorescence intensity relative to DMSO (% of DMSO); higher = stronger H1.0 induction, active = 140 or more
Outline: as §1
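For H1.0 immunofluorescence intensity relative to DMSO in this document: TDF is a line of transformed human dermal fibroblasts of mesenchymal origin.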
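For cell number relative to DMSO in this document: TDF denotes transformed human dermal fibroblasts of mesenchymal origin.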

| SMILES | cell number (HCC1569 [1]) | cell number (TDF [2]) | H1.0 immunofluorescence intensity (TDF [3]) | H1.0 immunofluorescence intensity (HCC1569 [4]) |
| --- | --- | --- | --- | --- |
| Oc1ccc(C=Cc2cc(O)cc(O)c2)cc1 [Resveratrol] | 79.2 ± 6.3 | 79.5 ± 4 | 99.5 (inactive) | 113 (inactive) |
| CC(=O)c1ccc(NC2=C(Cl)C(=O)c3ccccc3C2=O)cc1 [2-(4-acetylanilino)-3-chloronaphthoquinone] | 17.7 | 8.89 | 150 (active) | 178 (active) |
| CCCCCC(O)C=CC=CCC=CCC=CCCCC(=O)O (stereo not drawn) | 103 | 100 | 96.7 (inactive) | 99.7 (inactive) |
| CC1(C(=O)O)CCC2(C)CCC3(C)C(=CC(=O)C4C5(C)CCC(O)C(C)(C)C5CCC43C)C2C1 (stereo not drawn) | 102 | 108 | 98.4 (inactive) | 84.4 (inactive) |
| CC(Cc1ccc(O)c(O)c1)(NN)C(=O)O (stereo not drawn) [S-(-)-Carbidopa] | 106 | 112 | 91.7 (inactive) | 90 (inactive) |
| C#CC(N)CCC(=O)O (stereo not drawn) [gamma-Acetylinic GABA] | 103 | 99.9 | 93.2 (inactive) | 84.4 (inactive) |
| CS(=O)(=O)c1ccc(-c2cc(Br)sc2-c2ccc(F)cc2)cc1 | 99.9 | 100 | 96.8 (inactive) | 95.6 (inactive) |
| CCCCCCCCCCCCCCCC(=O)NC(COP(=O)(O)O)C(=O)O (stereo not drawn) | 102 | 109 | 92 (inactive) | 98.9 (inactive) |
| O=C(O)CCCC=CCC1C(O)CC(O)C1C=CC(O)COc1cccc(C(F)(F)F)c1 (stereo not drawn) [Fluprostenol] | 100 | 96 | 92.2 (inactive) | 97.4 (inactive) |
| NCC1OC(OC2C(CO)OC(OC3C(O)C(N)CC(N)C3OC3OC(CO)C(O)C(O)C3N)C2O)C(N)C(O)C1O.O=S(=O)(O)O (stereo not drawn) [Paromomycin sulfate] | 105 | 106 | 93.7 (inactive) | 101 (inactive) |
| O=C1CCC(c2ccc(-n3ccnc3)cc2)=NN1 [Imazodan] | 95.5 | 93.8 | 103 (inactive) | 118 (inactive) |
| CCN(CC)CCCC(C)Nc1ccnc2cc(Cl)ccc12 (stereo not drawn) [Chloroquine] | 101 | 99.6 | 98.2 (inactive) | 93.6 (inactive) |

From the supplement of paper PMC7156485
